Measurements taken from PubChem BioAssay (NCI).
Compounds without any hit were thinned out: in the full panel of roughly 83,000, 20% have a hit.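 Negative percent growth values reflect cell death: -40 means 40% of the cells present at the start died, and -100 means all died.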 A number with no mark means an inactive call. How the source made its calls: active means growth percent below 10; inactive means the rest.

test system: NCI-H23 lung; test: NCI-60 one-dose screen, 48 h (100 = growth as untreated, 0 = no growth, -100 = all killed); details: 10 µM unless noted

SMILES	growth [%]
CC[C@H](C)[C@H](NC(=O)c1ccccn1)C(=O)N(C)[C@H](C[C@@H](OC(C)=O)c1nc(C(=O)N[C@@H](Cc2ccccc2)C[C@H](C)C(=O)OC)cs1)C(C)C	28.3
O=[N+]([O-])c1cnc[nH]1	103
CC(=O)O[C@H]1CC[C@]2(C)[C@H]3CC[C@]4(C)[C@@H](OC(C)=O)CC[C@H]4[C@@H]3[C@@H](C)[C@]2(O)C1	111
CCN(CC)CCOC(=O)C(OC(C)C)(c1ccccc1)c1ccccc1	99.1
O=C1NC(=O)C(=Cc2cccn2CCCCCn2c3ccccc3c(=O)c3ccccc32)C(=O)N1	96.3
COc1ccc(Nc2ccc([N+](=O)[O-])cc2[N+](=O)[O-])cc1CN(CCCl)CCCl	18.4
CCCC[C@H](NC(=O)[C@H]1CCCCN1C)C(=O)N(C)[C@H](C[C@@H](OC(C)=O)c1nc(C(=O)N[C@@H](Cc2ccccc2)C[C@H](C)C(=O)OCC)cs1)C(C)C	27.1
Nc1c(F)cc(-c2nc3cc(F)ccc3[se]2)cc1F	49.4
COC(=O)[C@H](Cc1ccccc1)NC(=O)c1csc([C@@H](C[C@H](C(C)C)N(C)C(=O)[C@@H](NC(=O)[C@H]2CCCCN2C)C2CC2)OC(C)=O)n1	23.9
COC(=O)[C@@H](C)C[C@H](Cc1ccccc1)NC(=O)c1nc([C@@H](C[C@H](C(C)C)N(C)C(=O)[C@@H](NC(=O)[C@H]2CC(=O)CCN2C)C(C)C)OC(C)=O)sc1C(C)C	26.5
